From PubChem BioAssay AID1159580 (chemical genetic matrix, 2015)
Values joined by “and” are separate entries in the source; they are usually repeats but may differ in a detail not shown here. Equal entries are not always repeated. In all, about 5,500 compounds went through this assay and about 2,000 (36%) were called active. About 18% were inconclusive and are not listed. No stated cut-off is given here; in the data, active means normalized growth mostly below about 0.91 (no sharp cut-off); inconclusive means no clear call, values can overlap the other calls; inactive means mostly above about 0.92. The list shows a part of the results.

Assay: chemical genetic growth profiling, strain panel (AID 1159580);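 further: tested at 20 µM; growth read once vehicle control cultures reached saturation at 30 °C; 1 = growth at the plate median or of vehicle wells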
Settings: S. cerevisiae deletion strains, growth OD

Measured: normalized growth

ClC1C(Cl)C(Cl)C(Cl)C(Cl)C1Cl (stereo unspecified)
inactive: locus YAL013W, strain DEP1, stronger effect = lower value 0.981 | locus YAL021C, strain ccr4, stronger effect = lower value 0.997 | locus YAL026C, strain drs2, stronger effect = lower value 0.988 | locus YAL030W, strain snc1, stronger effect = lower value 0.98 | locus YBL061C, strain skt5, stronger effect = lower value 0.965 | locus YBR021W, strain FUR4, stronger effect = lower value 0.985 | locus YBR023C, strain chs3, stronger effect = lower value 0.965 | locus YBR171W, strain sec66, stronger effect = lower value 0.956 | locus YBR229C, strain ROT2, stronger effect = lower value 0.962 | locus YBR231C, strain swc5, stronger effect = lower value 0.913 | locus YBR279W, strain paf1, stronger effect = lower value 0.971 | locus YCL011C, strain gbp2, stronger effect = lower value 0.931 | locus YCL069W, strain vba3, stronger effect = lower value 0.986 | locus YCR088W, strain abp1, stronger effect = lower value 0.965 | locus YDL005C, strain med2, stronger effect = lower value 1.01 | locus YDL035C, strain GPR1, stronger effect = lower value 0.976 | locus YDL040C, strain nat1, stronger effect = lower value 0.986 | locus YDL074C, strain BRE1, stronger effect = lower value 0.939 | locus YDL101C, strain DUN1, stronger effect = lower value 0.964 | locus YDL134C, strain PPH21, stronger effect = lower value 0.963 | locus YDL185W, strain tfp1, stronger effect = lower value 0.926 | locus YDL192W, strain arf1, stronger effect = lower value 0.942 | locus YDR001C, strain nth1, stronger effect = lower value 0.964 | locus YDR069C, strain doa4, stronger effect = lower value 0.989 | locus YDR101C, strain arx1, stronger effect = lower value 0.956 | locus YDR150W, strain NUM1, stronger effect = lower value 0.942 | locus YDR162C, strain NBP2, stronger effect = lower value 0.969 | locus YDR195W, strain ref2 1.07 | locus YDR297W, strain sur2, stronger effect = lower value 0.97 | locus YDR318W, strain mcm21, stronger effect = lower value 0.926 | locus YDR334W, strain swr1, stronger effect = lower value 0.976 | locus YDR335W, strain msn5, stronger effect = lower value 1 | locus YDR388W, stronger effect = lower value 0.935 | locus YDR502C, strain sam2, stronger effect = lower value 0.937 | locus YEL003W, strain gim4, stronger effect = lower value 0.982 | locus YEL037C, strain rad23, stronger effect = lower value 0.973 | locus YEL061C, strain CIN8 (second series), stronger effect = lower value 0.99 | locus YEL061C, strain CIN8, stronger effect = lower value 0.953 | locus YER015W, strain faa2, stronger effect = lower value 0.982 | locus YER016W, strain bim1, stronger effect = lower value 0.98 | locus YER110C, stronger effect = lower value 0.935 | locus YER111C, strain swi4, stronger effect = lower value 0.933 | locus YER155C, strain BEM2, stronger effect = lower value 0.959 | locus YFR010W, strain ubp6, stronger effect = lower value 0.983 | locus YGL078C, strain dbp3, stronger effect = lower value 0.933 | locus YGL086W, strain mad1, stronger effect = lower value 0.933 | locus YGL167C, strain pmr1, stronger effect = lower value 0.974 | locus YGL173C, strain kem1, stronger effect = lower value 0.96 | locus YGL227W, strain vid30, stronger effect = lower value 0.954 | locus YGL248W, strain PDE1, stronger effect = lower value 0.954 | locus YGL253W, strain hxk2, stronger effect = lower value 0.976 | locus YGR078C, strain PAC10, stronger effect = lower value 0.954 | locus YGR135W, strain pre9, stronger effect = lower value 0.947 | locus YGR229C, strain SMI1, stronger effect = lower value 0.954 | locus YGR252W, strain gcn5, stronger effect = lower value 1.12 | locus YHR013C, strain ard1, stronger effect = lower value 0.866 | locus YHR027C, strain rpn1, stronger effect = lower value 0.988 | locus YHR030C, strain SLT2, stronger effect = lower value 0.945 and 0.982 | locus YHR079C, strain IRE1 (second series), stronger effect = lower value 0.927 | locus YHR079C, strain IRE1, stronger effect = lower value 0.985 | locus YHR129C, strain ARP1, stronger effect = lower value 0.958 | locus YHR200W, strain rpn10, stronger effect = lower value 0.922 | locus YIL066C, strain RNR3, stronger effect = lower value 0.955 | locus YIL073C, strain SPO22, stronger effect = lower value 0.906 | locus YIR030C, strain dcg1, stronger effect = lower value 0.945 | locus YJL092W, strain hpr5, stronger effect = lower value 0.95 | locus YJL095W, strain BCK1 (second series), stronger effect = lower value 0.931 | locus YJL095W, strain BCK1, stronger effect = lower value 0.871 and 0.984 | locus YJL115W, strain asf1, stronger effect = lower value 1.01 | locus YJL134W, strain LCB3, stronger effect = lower value 0.955 | locus YJL154C, strain vps35, stronger effect = lower value 0.982 | locus YJL164C, strain tpk1, stronger effect = lower value 0.925 | locus YJL168C, strain set2, stronger effect = lower value 0.943 | locus YJL187C, strain SWE1 (second series), stronger effect = lower value 0.959 | locus YJR043C, strain POL32, stronger effect = lower value 0.965 | locus YJR066W, strain TOR1, stronger effect = lower value 0.939
active: locus YBR009C, strain hhf1, stronger effect = lower value 0.831 | locus YCL016C, strain dcc1, stronger effect = lower value 0.898 | locus YCL029C, strain bik1, stronger effect = lower value 0.906 | locus YCL061C, strain MRC1, stronger effect = lower value 0.894 | locus YDR137W, strain rgp1, stronger effect = lower value 0.606 | locus YDR159W, strain sac3, stronger effect = lower value 0.703 | locus YDR392W, strain spt3, stronger effect = lower value 0.295 | locus YER155C, strain BEM2 (second series), stronger effect = lower value 0.306 | locus YER167W, strain BCK2, stronger effect = lower value 0.84 | locus YGL240W, strain doc1, stronger effect = lower value 0.774 | locus YHR094C, strain hxt1, stronger effect = lower value 0.923 | locus YHR142W, strain chs7, stronger effect = lower value 0.805 | locus YIL125W, strain kgd1, stronger effect = lower value 0.906 | locus YJL129C, strain trk1, stronger effect = lower value 0.783 | locus YJL166W, strain qcr8, stronger effect = lower value 0.728
